Experimental data published in PubChem BioAssay (NCI).
Compounds without any hit were thinned out: in the full panel of roughly 79,000, 15% have a hit. Activity calls are given as the source filed them. Cut-off read from the data, not from the text of the source: active = growth inhibition above about 70%; inactive = the rest.

Assay: NCI Yeast Anticancer Drug Screen. Data for the sgs1 mgt1 strain (AID 161);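 note: 0% = growth of cultures given vehicle only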
Details: S. cerevisiae sgs1 mgt1 strain, at 50.0 µM, stronger effect = higher value
Procedure: Growth inhibition of yeast strains with defined genetic alterations is measured as a screen for potential anti-cancer activity. Selected strains with alterations in DNA damage repair or cell cycle control were exposed to compounds and growth inhibition was measured relative to vehicle treated controls. The strain used in this assay is sgs1 mgt1
In the case of CCOC(=O)C/C(C)=N\O, the growth inhibition is reported as 7.9% (inactive).
For COC(=O)c1cccc(Br)c1, the growth inhibition was -4.75% (inactive).
In the case of CC(=O)/C(Cc1ccccc1)=N/O, the growth inhibition is reported as 15.8% (inactive).
In the case of O=S(=O)(O)c1cc(O)c2c(N=Cc3ccccc3O)c(S(=O)(=O)O)ccc2c1, the growth inhibition is reported as 6.55% (inactive).
For Cc1ccc(C)n1-c1ccsc1C(=O)NNC(=O)C(Cl)Cl, the growth inhibition was 24.8% (inactive).
With Cc1ccccc1N=C(c1ccccc1)C1C(=O)c2ccccc2C1=O the growth inhibition was 42.2% (inactive).
With O=c1cc2oc3cc(O)c(O)cc3c(-c3ccccc3O)c-2cc1O the growth inhibition was 44.9% (inactive).
With O=C(CCNNC(=O)c1ccncc1)NCc1ccccc1 the growth inhibition was 11.9% (inactive).
In the case of Cc1cc(C)cc(NCCC#N)c1, the growth inhibition is reported as 18.4% (inactive).
In the case of CC1NC(=O)NC1CCCCCC(=O)O (stereo not given), the growth inhibition is reported as 13.8% (inactive).
For C#CC(C(C)C)N(CCO)CCCC (stereo not given), the growth inhibition was 8.3% (inactive).
For C=CC(O)CCC (stereo not given), the growth inhibition was -16.8% (inactive).
In the case of O=[N+]([O-])c1ccc(CO)cc1, the growth inhibition is reported as 8.85% (inactive).
In the case of Cc1cc(Cc2cc(C)c(N)cc2N)c(N)cc1N, the growth inhibition is reported as -23.9% (inactive).
With c1csc(-c2cc(-c3cc(-c4cccs4)[nH]n3)n[nH]2)c1 the growth inhibition was 6.35% (inactive).
For Cc1c(O)cnc2nn(-c3ccccc3)c(=N)n12, the growth inhibition was 35.7% (inactive).
In the case of CCC(C)(O)c1ccc(C)cc1 (stereo not given), the growth inhibition is reported as 31.8% (inactive).
For O=C(O)C(c1ccccc1)C(O)c1ccccc1 (stereo not given), the growth inhibition was -22.7% (inactive).
In the case of O=C(/C(=N/O)c1ccccc1)c1ccccc1, the growth inhibition is reported as 1.35% (inactive).
With O=C(O)CNC(=O)c1ccccc1 the growth inhibition was -25.6% (inactive).
In the case of O=C(Cc1ccccc1)Cc1ccccc1, the growth inhibition is reported as -0.45% (inactive).
In the case of C[N+](C)=c1ccc2nc3c(cc(Nc4ccccc4)c4ccccc43)oc-2c1, the growth inhibition is reported as 30.1% (inactive).
With OCC1OC(OC2C(O)C(CO)OC2(CO)OC2OC(CO)C(O)C(O)C2O)C(O)C(O)C1O (stereo not given) the growth inhibition was -31.8% (inactive).
In the case of CCOC(=O)c1cc2cccc(OC)c2oc1=O, the growth inhibition is reported as -5.65% (inactive).
In the case of CCC/C=C(\C)C(C)(C#N)C(=O)OCC (stereo not given), the growth inhibition is reported as 10.8% (inactive).
For CCOC(=O)C(=O)C=P(c1ccccc1)(c1ccccc1)c1ccccc1, the growth inhibition was -21.9% (inactive).
With C1CNC(C2=NCCN2)=N1 the growth inhibition was -24.5% (inactive).
In the case of O=[N+]([O-])c1ccccc1N=Nc1ccc(O)cc1O, the growth inhibition is reported as 31.9% (inactive).
With Nc1nc2c(c(-c3nc(N)nc4c3CCc3ccccc3-4)n1)CCc1ccccc1-2 the growth inhibition was -25.1% (inactive).
For COC(=O)c1cc(-c2ccc(Cl)c(Cl)c2)[nH]c(=O)c1C#N, the growth inhibition was -27.9% (inactive).
In the case of COS(=O)(=O)c1ccc(Br)cc1, the growth inhibition is reported as -17.3% (inactive).
For c1ccc(CN2COc3c(ccc4c3OCN(Cc3ccccc3)C4)C2)cc1, the growth inhibition was 23.1% (inactive).
For Cc1cc(C)c(N)c(S(=O)(=O)O)c1, the growth inhibition was -24.1% (inactive).
In the case of CCOc1ccc(/C=C/C(=O)c2ccccc2)cc1, the growth inhibition is reported as 24.6% (inactive).
In the case of O=C(Nc1ccccc1C(=O)NCC1CC1)c1cccs1, the growth inhibition is reported as 3.4% (inactive).
For NC(=S)NN=C1CCCC1, the growth inhibition was 4.75% (inactive).
With Nc1nc(N)c(N=Nc2ccc(C(=O)O)cc2)c(N)n1 the growth inhibition was 3% (inactive).
For CCN(CC)C(=O)/C=C(/C)c1ccccc1, the growth inhibition was -22.2% (inactive).
For CC1(C)Nc2cccc3c(N=Nc4ccc(N=Nc5ccccc5)c5ccccc45)ccc(c23)N1, the growth inhibition was -27% (inactive).
With CCOC(=O)C1=C(C)NC(=O)NC1c1cccs1 (stereo not given) the growth inhibition was -14.4% (inactive).
